Bioassay records (PubChem BioAssay)
PLAP act = activates human placental alkaline phosphatase. P05187. purified PLAP enzyme, luminescent substrate read-out; active compounds read high. activation fold at 20 µM. 96,000 tested, 1.2% active. AID 696; in the data active = activation fold above about 2
Target sequence (P05187 whole entry, looked up): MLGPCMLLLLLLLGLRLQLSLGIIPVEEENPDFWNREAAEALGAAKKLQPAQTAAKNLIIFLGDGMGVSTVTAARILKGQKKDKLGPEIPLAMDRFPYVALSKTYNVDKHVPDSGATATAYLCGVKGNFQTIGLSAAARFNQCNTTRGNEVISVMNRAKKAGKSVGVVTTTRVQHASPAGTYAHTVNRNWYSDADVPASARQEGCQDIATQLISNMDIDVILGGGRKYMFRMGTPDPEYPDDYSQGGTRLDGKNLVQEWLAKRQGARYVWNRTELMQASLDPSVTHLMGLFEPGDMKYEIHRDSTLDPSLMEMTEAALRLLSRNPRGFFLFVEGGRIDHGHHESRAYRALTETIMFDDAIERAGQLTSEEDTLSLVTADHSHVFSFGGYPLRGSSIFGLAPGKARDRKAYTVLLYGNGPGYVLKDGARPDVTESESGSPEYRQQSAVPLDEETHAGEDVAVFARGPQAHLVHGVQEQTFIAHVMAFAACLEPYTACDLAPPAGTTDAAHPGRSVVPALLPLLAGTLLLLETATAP
CYP2C19 inhib = inhibitors of human CYP2C19; P33261; CYP2C19 Supersomes, luciferin-H EGE luminescence, 30 min; inhibition, % at 5 µM; 96,000 tested, 21% active; AID 778;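 active = CYP2C19 inhibition above a set limit at 5 µM in the primary screen, cut at about 50% in these data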
CYP2C19 act = cytochrome P450 2C19 (human) activation. recombinant CYP2C19, luciferin-H EGE luminescence; active compounds read high; 0 = fully inhibited enzyme, 1 = untreated enzyme. activation factor at 5 µM. 96,000 tested, under 10 active;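 active = activation factor of at least 2 at 5 µM in the primary screen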
CYP2C9 inhib = human CYP2C9 inhibition | 96,000 tested, 20% active | CYP2C9 Supersomes, luciferin-H conversion, luminescence | inhibition, % at 5 µM | AID 777;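 active = blocking of liver enzyme CYP2C9 beyond about 50% at 5 µM, limit read from the data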
CYP2C9 act = CYP2C9 (human) activation; P11712; recombinant CYP2C9, luciferin-H conversion, luminescence; active compounds read high; factor 1 = untreated enzyme, 0 = blocked; activation factor at 5 µM; 96,000 tested, 1.4% active;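 active = activation factor of 2 or more for CYP2C9 at a 5 µM dose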
Hits are given with their value; n = inactive. Shown are actives, neighbours in structure and some others; about 31% of the full set was active somewhere.

SMILES	PLAP act	CYP2C19 inhib	CYP2C19 act	CYP2C9 inhib	CYP2C9 act
N#CC1=C(SCC(=O)c2ccccc2)NC2=C(C(=O)CCC2)C1c1ccco1 (stereo unspecified)	n	94	n	92	n
COc1ccccc1NC(=O)CCc1nc(-c2cccs2)no1	n	85	n	n	n
CCOC(=O)Cn1nnnc1CN(CCc1ccccc1)Cc1cc2cc(CC)ccc2[nH]c1=O	n	n	n	72	n
CCOC(=O)CN1C(=O)C(O)(CC(=O)c2cccc(OC)c2)c2ccccc21 (stereo unspecified)	n	63	n	n	n
Cc1ccc(NC(=O)CSc2nc3ccccc3c3nc(CCc4c(C)n[nH]c4C)nn23)cc1F	n	n	n	56	n
COc1cccc(-c2nnc3sc(-c4ccco4)nn23)c1	n	n	n	n	n
CC(C)(C)NC(=O)COC(=O)Cc1ccc(Cl)cc1	n	n	n	n	n
CC(=O)C(=Nc1ccc(Cl)cc1Cl)NNc1cccc(Cl)c1	n	99.3	n	100.3	n
Cc1ccc(SCCC(=O)NCc2ccco2)cc1	n	n	n	69.2	n
N#Cc1c(NC(=S)NC(=O)Cc2cccs2)sc2c1CCCCC2	n	n	n	89	n
CCCCNCc1cc(Br)c(OCC(=O)N2CCOCC2)c(OC)c1	n	n	n	n	n
CN1C(=O)Cc2cc(S(=O)(=O)N3CCOCC3)ccc21	n	n	n	n	n
Cc1ccc(-c2nn(C)c(=O)c3ccccc23)cc1CN1CCOCC1	n	n	n	n	n
COCCn1nnnc1C(c1ccc(OC)cc1OC)N1CCN(c2ccccc2F)CC1 (stereo unspecified)	n	n	n	n	n
O=C(CCc1nc(-c2cccs2)no1)NCc1ccc(F)cc1Cl	n	87	n	66	n
CCOC(=O)N1CCC2(CC1)C(C#N)=C(N)Oc1n[nH]c(CSc3ccc(C)cc3)c12	n	n	n	70.1	n
CCC(C(=O)NC(C)CCc1ccccc1)n1nc(C)n2c(cc3occc32)c1=O (stereo unspecified)	n	71	n	87	n
Brc1cccc(C2CC(c3ccccc3)n3nnnc3N2)c1 (stereo unspecified)	n	77.6	n	80.3	n
N#CC(c1ccc(Cl)cc1)c1nc2ccccc2nc1C(F)(F)F (stereo unspecified)	n	52.0	n	n	n
CC(C)[C@H](N)c1nnc(SCC(=O)c2ccc(Cl)cc2)o1	n	99	n	69	n
C=C(C)COc1ccc(-c2nc(N)ncc2Oc2ccc(OC)cc2)c(O)c1	n	n	n	n	n
CCOC(=O)Cn1c(=O)oc2cc(S(=O)(=O)NCCc3ccc(OCC)c(OCC)c3)ccc21	n	n	n	56	n
NC(=O)Cn1nnc(-c2ccccc2NC(=O)c2cnccn2)n1	n	n	n	n	n
Cc1ccccc1NC(=S)NC(=O)CCc1ccccc1	n	n	n	n	n
OC1(Cc2ccn[nH]2)CCCCC1	n	n	n	n	n
SMILES	PLAP act	CYP2C19 inhib	CYP2C19 act	CYP2C9 inhib	CYP2C9 act
CC(C)(C)C(=O)Nc1nnc(SCc2ccc(F)cc2)s1	n	67.8	n	78.0	n
CCCCN1C2=NCCCN2c2ccccc21	n	n	n	n	n
C=CCSc1nnc2c(n1)OC=Nc1ccc(Br)cc1-2	n	53	n	60	n
Cc1cc(C)cc(N2C(=O)CC(n3nc(C)cc3C)C2=O)c1 (stereo unspecified)	n	n	n	n	n
Cc1ccccc1NC(NC(=O)c1cccs1)C(Cl)(Cl)Cl (stereo unspecified)	n	99	n	96	n
Cc1ccc(C(=O)CCC2CCCC2=O)cc1 (stereo unspecified)	n	n	n	n	n
COc1cc2nc(CN(C)CC(=O)Nc3ccc(N4CCOCC4)cc3)[nH]c(=O)c2cc1OC	2.3	n	n	n	n
c1ccc(-n2c(-c3ccncc3)nnc2-c2ccco2)cc1	n	80	n	n	n
CN(C)CCNC(=O)c1ccc(COc2ccc(Cl)cc2Cl)cc1	n	n	n	n	n
Fc1ccc(C(c2nnnn2C2CCCC2)N2CCN(Cc3ccccc3)CC2)cc1 (stereo unspecified)	n	n	n	n	n
Cc1cc2cc(CNC(=O)CC(C)C)ccc2n1C	n	n	n	n	n
CN(Cc1ccccc1)S(=O)(=O)c1ccc(NS(=O)(=O)Cc2ccccc2)cc1	n	93.6	n	94.3	n
Cc1cc([N+](=O)[O-])nn1CC(=O)NNC(=S)Nc1ccc(Cl)cc1	n	n	n	n	n
Cc1cc(C)nc(N/N=C/C(Cl)=C/c2ccccc2)n1	n	n	n	n	n
COc1ccc(OC)c(NC(=O)C2C3CCC(O3)C2C(=O)O)c1 (stereo unspecified)	n	n	n	n	n
Cc1csc(NC(=O)CSc2nnc(-c3ccoc3C)o2)n1	n	n	n	n	n
COc1cccc(-c2nc(N3CCC(C)CC3)c3ccccc3n2)c1O	n	n	n	n	n
NC(=O)c1nsnc1-c1ccccc1O	n	n	n	n	n
CC(C)NC(=O)CCCOc1ccc(Cl)cc1Cl	n	59	n	n	n
CCC(C)(C)NC(=O)C(c1cccc(OC)c1)N(C(=O)c1ccn[nH]1)c1cccc(OC)c1 (stereo unspecified)	2.9	74	n	n	n
Cc1sc(NC(=O)c2cccc([N+](=O)[O-])c2)c(C(N)=O)c1-c1ccc(C(C)(C)C)cc1	n	n	n	n	n
CCOC(=O)C(C)Sc1nnc(-c2ccccc2O)n1-c1ccc(C)cc1 (stereo unspecified)	n	n	n	n	n
C=CCOC(=O)C1=C(C)NC(SCC(=O)N(CC)CC)=C(C#N)C1c1ccccc1 (stereo unspecified)	n	97.3	n	89.7	n
Cc1nc2c(c(N3CCOCC3)n1)OCC(=O)N2	n	n	n	n	n
CCN(CC)S(=O)(=O)c1ccc(-c2nnc(SCC(=O)c3ccc(OC)cc3)o2)cc1	n	n	n	n	n
SMILES	PLAP act	CYP2C19 inhib	CYP2C19 act	CYP2C9 inhib	CYP2C9 act
Clc1ccc(OCCn2ccnc2)c(Cl)c1	n	95	n	96	n
CCOC(=O)C1CCN(CC(=O)Nc2c(C(=O)OC)[nH]c3cccc(Cl)c23)CC1	n	n	n	n	n
CCn1nnc(-c2ccccc2NS(=O)(=O)c2ccc(S(=O)(=O)N3CCCCCC3)cc2)n1	n	n	n	n	n
CCOC(=O)C1=C(N)N(c2ccc(N3CCCCC3)cc2)C(=O)C1	n	n	n	n	n
COCCNC(=O)c1ccc2c(=O)n(Cc3ccco3)c(SCC(=O)NC3CCCCC3)nc2c1	n	n	n	n	n
CCCCC(=O)NNC(=S)NC(=O)c1cccc([N+](=O)[O-])c1	n	n	n	n	n
COCCCNC(=O)COc1ccc(Cl)c(C)c1	n	84	n	n	n
O=C(CN(c1ccccc1)S(=O)(=O)c1ccccc1)N1CCN(Cc2ccc3c(c2)OCO3)CC1	n	69	n	89	n
COC(=O)c1ccc2c(=O)n(CCCCCC(=O)N3CCN(c4ccccc4)CC3)c(=O)[nH]c2c1	n	53	n	56	n
